# Compound activity deposited in PubChem BioAssay by National Center for Advancing Translational Sciences (NCATS).
# HPGD block: HPGD (human) dehydrogenase inhibition; 150,000 tested, 4.3% active; AID 894; P15428; Potency, µM, hits mostly inhibitors; purified HPGD, NADH fluorescence kinetic, PGE2 substrate
# Target sequence (P15428 whole entry, looked up): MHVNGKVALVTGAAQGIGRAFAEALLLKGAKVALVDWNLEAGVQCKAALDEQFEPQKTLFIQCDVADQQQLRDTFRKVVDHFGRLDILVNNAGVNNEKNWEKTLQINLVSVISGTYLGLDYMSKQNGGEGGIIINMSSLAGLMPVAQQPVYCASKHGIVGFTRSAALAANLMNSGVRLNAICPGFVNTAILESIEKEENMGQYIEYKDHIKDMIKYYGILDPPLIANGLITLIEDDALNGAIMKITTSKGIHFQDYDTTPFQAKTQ
#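 20 nM HPGD preincubated 15 min at room temperature with compound in 50 mM Tris-HCl pH 8, 0.01% Tween 20. Started with 1 mM NAD+ and 30 uM prostaglandin E2; NADH fluorescence (360/450 nm) read 5 times over 30-s intervals, last minus first.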
# PNC inhibitor: perinucleolar compartment assembly inhibition | 140,000 tested, 3.1% active | PC3M PTB-GFP, PNC prevalence imaging, 16 h; active compounds read low | AID 2417 | activity change (PNC), negative = inhibition, % at 10 µM;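 active = readout at or below -70, meaning at least 70% loss of cells showing the perinucleolar compartment, a nuclear body marking cancer cells; inconclusive = readout between -30 and a set limit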
#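 PC3M cells stably expressing PTB-GFP, 750–1000 cells/well, treated 16 h at 37 °C with compound (23 nl of library stock), in duplicate. After paraformaldehyde fixation and Hoechst stain, imaged at 20x; PNC prevalence scored by image analysis.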
# 12-hLO inh: 12-hLO (ALOX12) enzyme inhibition; purified 12-hLO, xylenol orange hydroperoxide absorbance; Potency, µM (series often up to 57.1 µM), usual class: inhibitors; 150,000 tested, 0.12% active; active = well fitted inhibition curve with a large enough effect; inconclusive = small, poorly fitted or top-dose-only effect; also: nearly all actives have a fitted effect of over 55% in size
#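 Hydroperoxide formation by human 12-lipoxygenase from 40 uM arachidonic acid was followed colorimetrically via ferric-xylenol orange complex, using the 573/405 nm absorbance ratio. Enzyme concentration was 150 nM, with 30 min reaction at room temperature.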
# ALDH1A1 inh: ALDH1A1 (human) enzyme inhibition | P00352 | AID 1030 | 220,000 tested, 7.3% active | Potency, µM (highest dose often 75.3 µM), most hits filed as inhibitors | Purified ALDH1A1, NADH fluorescence, propionaldehyde substrate
# LMNA splice mod: changes lamin A minigene splicing in HeLa cells | Potency, µM (top dose mostly 46.1 µM), actives largely listed as inhibitors | 200,000 tested, 0.01% active | HeLa LMNA splicing GFP/RFP minigene ratio, 48 h; active = well fitted inhibition curve with a large enough effect in the signal ratio, with a control signal flat, not every such curve was filed as active; inconclusive = small, poorly fitted or top-dose-only effect, or effect the other way, or a change in a side signal; the % refers to the signal ratio
#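 Read-out is the ratio of GFP to DsRed2 object intensity, acquired by 488 nm laser-scanning cytometry on HeLa lamin A-EGFP minigene reporter cells. Compound incubation 48 hrs at 37 °C in Opti-MEM with 2% FBS; DMSO 0.5% final.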
# Hits are given with their value; n = inactive; u = inconclusive; x = no result shown; [ ] = remark or other dose. Most compounds without a hit are left out; they make up all but 10% or so of the library. Unless noted, calls follow the shape of the dose curve; as a rule, active = well fitted inhibition curve with a large enough effect (not every such curve was filed as active); inconclusive = small, poorly fitted or top-dose-only effect, or another doubt; inactive = no such curve, though single readings can be large or run the other way.
SMILES,HPGD block,PNC inhibitor,12-hLO inh,ALDH1A1 inh,LMNA splice mod
COc1cccc(CNC(=O)c2cnc(N3CCCC3)nc2C)c1,x,x,x,x,n
O=C(CN1C(=O)NC2(CCCCCC2)C1=O)N1CCC(Cc2ccccc2)CC1,n,n,n,22µM,u
COc1ccc(-n2c(SCC(N)=O)nnc2-c2ccc(NS(=O)(=O)c3ccc(C)cc3)cc2)cc1,22µM,n,n,u,n
CCOc1ccc(/C=N/NC(=O)CN2CCSCC2)cc1,n,u,n,u,n
COc1ccc(C2(C(=O)Nc3nncs3)CCCC2)cc1,n,-80,n,n,n
CC(C)CN(CC(C)C)CC(O)COc1ccc([N+](=O)[O-])cc1 (configuration not stated),n,n,n,n,n
COc1ccc(-n2c(SCC(=O)Nc3ccccc3)nnc2-c2ccc(NS(=O)(=O)c3ccc(C)cc3)cc2)cc1,n,n,n,n,n
Cc1ccc(C)c(N2CCN(C(c3ccncc3)c3nnnn3Cc3ccccc3)CC2)c1 (configuration not stated),u,n,n,13µM,n
CC(C1CC2CCC1C2)n1c(-c2ccco2)n[nH]c1=S (configuration not stated),x,x,x,14µM,n
CCn1c(=O)cc(OCC(=O)Nc2ccc(OC)c(OC)c2)c2ccccc21,x,x,x,15.8µM,u
Cc1cccc(C(=O)CC(=O)c2cc(Cl)ccc2O)c1,16µM,n,n,n,u
CCOc1ccc(N2C(=O)CC(NCCNc3ccc(C(=O)c4cccs4)cc3)C2=O)cc1 (configuration not stated),x,x,x,22µM,u
COc1ccc(NC(=O)c2sccc2SCc2cccc(C(F)(F)F)c2)cc1,u,n,n,n,n
COCCNCC(=O)Nc1ccc(C)c(S(=O)(=O)N2CCCCC2)c1,x,x,x,n,n
c1ccc2c(c1)[nH]c1nc(SCCN3CCOCC3)nnc12,32µM,n,n,u,n
O=C(c1ccco1)N1CCN(C(=O)c2sccc2-c2ccccc2)CC1,n,-100,n,13µM,n
CC1=NN(c2ccc(N)cc2)C(=O)C1,n,n,n,u,n
CCCOC(=O)c1ccc(NC(=O)Oc2ccccc2)cc1,u,n,n,25µM,n
COc1ccc(Cc2noc(CN3CCN(c4ccc(Cl)cn4)CC3)n2)cc1OC,x,x,x,n,x
O=C(NCc1ccco1)C(c1cccs1)N(Cc1ccccc1)C(=O)Cn1nnc2ccccc21 (configuration not stated),n,u,n,n,u
C[C@@H](CNC1CCCCC1)OC(=O)c1ccccc1,n,x,n,n,u
COc1ccc(/C=C2\CCCC(C(=O)C(F)(F)F)=C2O)cc1,n,n,n,0.447µM,n
Cc1ccc(-c2ccc(/C=N/O)o2)cc1[N+](=O)[O-],x,x,x,3.16µM,n
O=C(O)CC1(C(=O)O)CCCCC1,n,x,n[11.4 µM],n[13.5 µM],x
O=C(CN1CCOCCOCCN(CC(=O)Nc2ccccc2)CCOCC1)Nc1ccccc1,x,n,n,22µM,n
SMILES,HPGD block,PNC inhibitor,12-hLO inh,ALDH1A1 inh,LMNA splice mod
COc1cc2oc(=O)c(Br)c(C)c2c(OC)c1OC,n,n,n,13µM,n
CC1CCN(c2c(NCC3CCC(C(=O)N4CCCCC4)CC3)c(=O)c2=O)CC1 (configuration not stated),0.5µM,n,n,n,n
CC(=O)c1ccc(NC(=O)CO/N=C(\C)c2cccs2)cc1,n,n,n,n,n
Cc1cc(C)n(S(=O)(=O)c2ccc(C(C)(C)C)cc2)n1,20µM,u,n,13µM,n
O=C(OC1CCOC1=O)c1cc(-c2cccc(Br)c2)nc2ccccc12 (configuration not stated),x,x,x,n,x
CN1CCN(S(=O)(=O)c2ccc(NC(=O)COc3ccccc3)cc2)CC1,x,x,x,n,x
Cc1cccc(/C(N)=N/OC(=O)c2ccc(Cl)cc2Cl)c1,16µM,n,n,n,n
O=C(Cn1cnc2c(nnn2Cc2ccccc2)c1=O)NCc1ccco1,14.1µM,u,n,n,n
CC1(c2cnc(Nc3ccccc3)s2)CCC(=O)O1 (configuration not stated),n,n,n,18µM,n
Cc1ccc(C(=O)/C=C/c2ccc(-c3ccccc3[N+](=O)[O-])o2)cc1,n,n,n,u,u
N#CCCn1cc(/C=C2\NC(=S)N(c3ccccc3)C2=O)c(-c2ccc(F)cc2)n1,x,x,x,25µM,n[9.22 µM]
Cn1cnnc1SCCC(=O)Nc1ccccc1,x,n,n,n,n
COc1ccccc1CN1CCCC2(CCN(S(C)(=O)=O)CC2)C1,n,x,n,n,x
O=C(O)C(Cc1ccccc1)N1C(=O)/C(=C/C=C/c2ccco2)SC1=S (configuration not stated),x,x,x,3.2µM,x
CCCCNC(=O)c1onc(CSc2ccccc2CC)c1C(=O)O,n,-109,n,n,u
CCOc1cc(CNc2ccc(O)cc2)cc(Br)c1OCc1ccccc1F,n,u,n,28µM,n
O=C(O)C1(C(=O)O)CCN(S(=O)(=O)c2ccccc2)CC1,n,x,n[11.4 µM],n[13.5 µM],x
Fc1ccc(C2CCCN2Cc2nc(CC3CC3)no2)cc1 (configuration not stated),x,x,x,n,n
COc1ccc(NC(=O)c2ccc3c(c2)NC(=O)CS3)cc1S(=O)(=O)Nc1ccc(Br)cc1,x,x,x,10µM,u
CCCc1cc(=O)[nH]c(SCc2nc3ccccc3s2)n1,u,u,n,n,n
Brc1ccc2nc(N3CCN(c4ccccc4)CC3)sc2c1,x,x,x,n,x
Cc1[nH]n(-c2ccccc2)c(=O)c1C=Nc1cccc2cccnc12,n,n,n,n,u
O=C(CSc1nnc(-c2cccs2)n1-c1ccccc1)N1CCCc2ccccc21,n,n,n,n,n
CSc1ncc(Cl)c(C(=O)C(C#N)c2nc3c(C)cc(C)cc3c(=O)[nH]2)n1 (configuration not stated),25µM,-95,n,n,u
Cc1cccc2sc(N(CCCN(C)C)C(=O)c3nc4ccccc4s3)nc12,u,-118,n,u,n
SMILES,HPGD block,PNC inhibitor,12-hLO inh,ALDH1A1 inh,LMNA splice mod
COc1ccc(/C=C(\C#N)C(=O)NCC2CCCO2)cc1OC (configuration not stated),22µM,u,n,u,n
CC(C)CC(C(=O)NCC1CCN(Cc2ccc(F)cc2)CC1)N1Cc2ccccc2C1=O (configuration not stated),x,x,x,x,n
CC(C)OC(=O)c1c(NC(=O)c2cccs2)sc2c1CCCC2,u,n,n,u,n
CC(C)(C)c1nc(S(=O)(=O)c2ccc(Cl)cc2)c(N2CCOCC2)o1,n,n,n,17.8µM,n
COc1cc(OC)c(NC(=O)C2=C(C)C(=O)OC23CCN(C(C)=O)CC3)cc1Cl,x,x,x,x,n
CSc1ccccc1N=Cc1nc(-c2ccccc2)oc1O,u,n,n,5µM,n
c1csc(-c2nn3c(Cn4cnc5ccccc54)nnc3s2)c1,u,u,n,u,n
COCCNC(=O)c1noc2c1CCc1cc(OC)ccc1-2,25µM,n,n,n,n
Cc1nc(-n2nc(C)c(Cc3ccc(Cl)cc3)c2C)sc1C(=O)N1CCC(C)CC1,x,x,x,x,n
CCOC(=O)CCN(c1ccccc1)S(=O)(=O)c1ccc2[nH]c(=O)ccc2c1,x,x,x,x,n
